Assay outcomes from PubChem BioAssay.
PI5P4Ka inh: qHTS for Inhibitors of phosphatidylinositol 5-phosphate 4-kinase (PI5P4K) | Phosphatidylinositol 5-phosphate 4-kinase type-2 alpha (Homo sapiens), P48426 | PI5P4Kalpha enzyme, ADP-Glo luminescence, 60 min; active compounds read low | max response, % | 1.2% of 330,000 active | AID 652105, 2013; active means max response of -50% or lower; inconclusive means between -30% and -50%; inactive means -30% or higher; further: value at the top dose of about 77 µM; on the % scale 0 is the no-effect control and ±100 the full control effect
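Single end-point luminescence (ADP-Glo) quantified ADP from PI5P4Kalpha turnover; ATP 5 microM final, 1 h at RT, 0.1% CHAPS and 0.28 mM EGTA in HEPES pH 7.4.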
WRN inhibitor: qHTS for Inhibitors of WRN Helicase; Potency, µM (doses to about 114 µM), for the others: at the top dose activity change, negative = inhibition, hits mostly inhibitors; AID 651768, 2012; 0.46% of 360,000 active; Bifunctional 3'-5' exonuclease/ATP-dependent helicase WRN (Homo sapiens), Q14191; WRN helicase unwinding, fluorescent forked duplex, kinetic; further: potency means the concentration at half of the fitted maximal effect; on the % scale 0 is the no-effect control and ±100 the full control effect; nearly all actives have a fitted effect of over 55% in size
Target sequence (Q14191 whole entry, looked up): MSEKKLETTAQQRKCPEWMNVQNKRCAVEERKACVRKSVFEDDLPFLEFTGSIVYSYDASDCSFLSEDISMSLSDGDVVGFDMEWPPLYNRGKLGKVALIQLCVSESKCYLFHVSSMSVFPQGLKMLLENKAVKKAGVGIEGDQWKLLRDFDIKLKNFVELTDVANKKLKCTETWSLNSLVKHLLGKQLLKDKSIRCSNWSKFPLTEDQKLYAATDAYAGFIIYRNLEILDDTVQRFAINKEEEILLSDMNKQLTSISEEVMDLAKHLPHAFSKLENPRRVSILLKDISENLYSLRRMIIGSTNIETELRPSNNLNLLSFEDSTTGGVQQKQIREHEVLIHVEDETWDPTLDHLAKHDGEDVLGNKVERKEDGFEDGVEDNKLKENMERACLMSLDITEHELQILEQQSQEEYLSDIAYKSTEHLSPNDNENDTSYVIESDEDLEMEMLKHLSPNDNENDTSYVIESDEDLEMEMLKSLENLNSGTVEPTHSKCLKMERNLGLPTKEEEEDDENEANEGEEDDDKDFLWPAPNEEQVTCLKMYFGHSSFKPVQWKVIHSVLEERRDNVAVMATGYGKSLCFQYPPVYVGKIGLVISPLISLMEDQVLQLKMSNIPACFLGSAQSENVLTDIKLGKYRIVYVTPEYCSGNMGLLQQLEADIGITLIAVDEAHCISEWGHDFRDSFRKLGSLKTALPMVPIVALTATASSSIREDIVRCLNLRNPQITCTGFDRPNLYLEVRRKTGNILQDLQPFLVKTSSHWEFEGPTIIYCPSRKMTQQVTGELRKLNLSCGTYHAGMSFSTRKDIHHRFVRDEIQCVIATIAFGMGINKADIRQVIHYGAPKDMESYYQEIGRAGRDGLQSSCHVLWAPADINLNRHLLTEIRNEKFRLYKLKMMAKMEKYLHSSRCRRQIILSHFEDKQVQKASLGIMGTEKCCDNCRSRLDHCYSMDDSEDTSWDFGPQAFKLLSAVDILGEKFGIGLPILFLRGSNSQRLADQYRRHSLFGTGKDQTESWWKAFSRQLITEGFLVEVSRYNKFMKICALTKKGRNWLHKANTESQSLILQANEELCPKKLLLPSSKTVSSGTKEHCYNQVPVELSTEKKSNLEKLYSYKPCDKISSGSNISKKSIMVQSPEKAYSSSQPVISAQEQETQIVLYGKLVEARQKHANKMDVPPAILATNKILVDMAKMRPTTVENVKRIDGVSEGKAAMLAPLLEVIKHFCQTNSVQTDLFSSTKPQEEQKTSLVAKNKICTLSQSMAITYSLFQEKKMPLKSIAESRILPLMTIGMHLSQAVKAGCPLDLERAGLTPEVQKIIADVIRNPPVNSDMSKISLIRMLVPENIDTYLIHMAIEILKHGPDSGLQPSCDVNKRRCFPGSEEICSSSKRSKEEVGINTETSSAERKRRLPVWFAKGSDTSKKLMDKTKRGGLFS
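Fluorescence dequenching readout, ex 525 nm/em 598 nm, kinetic mode: forked duplex DNA (100 nM final) with adjacent fluorophore and quencher unwound by WRN (20 nM final) with 2 mM ATP. Compound preincubation 15 min, room temperature.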
POLB inh: qHTS Assay for Inhibitors of DNA Polymerase Beta; AID 485314, 2010; Potency, µM (highest dose often 114 µM), for inactives: at the top dose activity change, negative = inhibition, usual class: inhibitors; 1.3% of 340,000 active; P06746; Pol beta primer extension/strand displacement, fluorescence kinetic; further: potency means the concentration at half of the fitted maximal effect; on the % scale 0 is the no-effect control and ±100 the full control effect
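Reaction started by 50 nM substrate onto compound-treated Pol beta (10 nM, 15 min preincubation, room temperature); plates read at 0 min and 10 min. Normalized concentration-effect data fitted by four-parameter Hill equation.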
Pol kappa inh: qHTS for Inhibitors of Polymerase Kappa. 0.53% of 400,000 active. purified Pol kappa, fluorescent DNA synthesis assay, 10 min. Potency, µM (top dose mostly 107 µM), for inactives: top-dose activity, negative = inhibition, most hits filed as inhibitors. DNA polymerase kappa (Homo sapiens), Q9UBT6; further: potency means the concentration at half of the fitted maximal effect; on the % scale 0 is the no-effect control and ±100 the full control effect
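Enzyme at 10 nM met test compounds for 15 min at room temperature. Substrate addition (50 nM final) began the reaction, which was monitored by fluorescence at 0 and 10 min.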
Pol eta inh: qHTS for Inhibitors of Polymerase Eta | recombinant Pol eta, fluorescent DNA replication assay | Potency, µM (top dose mostly 114 µM), for the others: top-dose activity change, negative = inhibition, actives largely listed as inhibitors | 1.2% of 390,000 active; further: potency means the concentration at half of the fitted maximal effect; on the % scale 0 is the no-effect control and ±100 the full control effect
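Pol eta (10 nM) was preincubated with compounds for 15 min at room temperature, after which fluorescent replication substrate (50 nM final) was added to start the reaction. Fluorescence was read kinetically at 0 and 10 min.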
Pol iota inh: qHTS for Inhibitors of Polymerase Iota | Pol iota fluorescent replication assay, 10 min | 1% of 390,000 active | Potency, µM (titrated, usually from 115 µM), for the others: at the highest dose activity, negative = inhibition, usual class: inhibitors | DNA polymerase iota (Homo sapiens), Q9UNA4; further: potency means the concentration at half of the fitted maximal effect
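Fluorescent replication assay read twice, at 0 min and 10 min after adding 50 nM (final) substrate. Enzyme (10 nM) and compounds were first incubated 15 min at room temperature; enzyme-free buffer wells were negative controls.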
An asterisk follows results filed as active; ? = inconclusive; · = no result shown; ! = repeats disagree; [ ] = remark or other dose. Rows were chosen to be rich in hits. Some 2.8% of all compounds tested hit in one or more screens of this group. Unless noted, the call rests on the fitted dose curve; in most records, active means well fitted curve in the direction sought with a large enough effect; inconclusive means small, poorly fitted or top-dose-only effect, or another doubt; inactive means no such curve, though single readings can be large; an effect the other way counts as inactive or inconclusive.

SMILES | PI5P4Ka inh | WRN inhibitor | POLB inh | Pol kappa inh | Pol eta inh | Pol iota inh
CC1CCC(NC(=O)c2ccc3c(c2)N(Cc2cccc(Cl)c2)C(=O)c2ccccc2S3=O)CC1 (stereo unspecified) | · | · | -1% | -4%[60.1 µM] | -20% | 5%
COc1cccc(/C=C/C(=O)OCC(=O)Nc2ccc(Cl)c(S(=O)(=O)N(C)C)c2)c1 | -2 | -5% | 1% | -3% | -26% | 10%
O=C(O)COc1ccc(Br)cc1/C=N/O | -6 | -9%[57.1 µM] | 25µM* | -27% | 11µM* | ?
Cc1cc(-c2ccc(C(C)C)c(S(=O)(=O)N3CCN(c4ccccn4)CC3)c2)on1 | -4 | 0% | 21% | -8% | -25% | 26%
O=C(CSc1nn(-c2ccccc2)c(=S)s1)Nc1ncccn1 | 4 | -9% | 1% | -5% | 4% | 27%
Cc1ccc(Cl)cc1NC(=O)CSc1ccc(C(=O)O)cn1 | · | · | -28% | -23% | -24% | -2%
CCC(=O)N1CCc2cc(Br)cc(S(=O)(=O)CCC(=O)N(CC)Cc3ccccc3)c21 | · | · | 25% | -2% | -8% | -22%
COc1ccc(C2c3cccn3CCN2S(=O)(=O)c2ccc([N+](=O)[O-])cc2)cc1 (stereo unspecified) | · | · | -6% | -4%[60.1 µM] | -20% | 29%
O=C(N/N=C/C=C/c1ccccc1)NC1CCCCC1 | 10 | 4% | ? | -19% | -10% | 4%
COC(=O)c1[nH]c2c(c1C)C(=O)CC(c1cccc(OC)c1)C2 (stereo unspecified) | -6 | -15% | 45µM* | -22% | -5% | ?
CC(C)(C)c1nnc2sc(SCC(=O)NCc3ccco3)nn2c1=O | -4 | -19% | · | -15% | -10% | 12%
O=C(N/N=C/c1cc([N+](=O)[O-])ccc1O)c1ccc(COc2ccc3c(c2)CCC3)o1 | -56* | 6% | 22% | -8% | 1% | 38%
COc1ccc(OC)c(CNC(=O)c2ccc(NC(=O)c3nsc4ccccc34)cc2)c1 | · | · | 40% | -8%[60.1 µM] | -8% | 89µM*
CN(C(=O)CSc1nc(-c2ccc(C(C)(C)C)cc2)c(C#N)c(=O)[nH]1)C1CCCCC1 | ? | -9%[11.6 µM] | ? | -19% | 35µM* | ?
CCc1ccc(N2C(=O)CSC23C(=O)N(Cc2cccc(OC)c2)c2ccccc23)cc1 (stereo unspecified) | · | · | 0% | 5% | 0% | -14%
O=C(Nc1ccccc1OC(F)F)c1ccc(N2CCCC2=O)cc1 | 2 | -3% | · | · | -2% | ·
Cn1c(CCNC(=O)C(C)(C)C)nc2ccccc21 | 3 | 1% | 43% | -5% | 25µM* | 12%
C=CCn1c(C)cc(C(=O)COC(=O)c2ccc(N)c([N+](=O)[O-])c2)c1C | -4 | -9% | ? | -3% | ? | 12%
CC(C)C[C@H](NC(=O)[C@H](CCCCN)NC(=O)[C@H](CCC(N)=O)NC(=O)[C@H](Cc1cnc[nH]1)NC(=O)[C@H](Cc1cnc[nH]1)NC(=O)[C@@H](N)C(C)C)C(=O)N[C@H](C(=O)N[C@@H](Cc1ccccc1)C(=O)N[C@@H](Cc1ccccc1)C(=O)N[C@@H](C)C(=O)N[C@@H](CCC(=O)O)C(=O)N[C@@H](CC(=O)O)C(=O)N[C@H](C(=O)NCC(=O)N[C@@H](CO)C(=O)N[C@@H](CC(N)=O)C(=O)N[C@@H](CCCCN)C(=O)O)C(C)C)C(C)C | · | · | · | 19%[60.1 µM] | · | ·
O=C(Nc1cccc(C2=NCCN2)c1)Nc1cccc(C2=NCCN2)c1 | 1 | 8% | · | 7.5µM* | 22µM* | 10%
Cn1c2ccccc2c(=O)c2cc(C#CC3=CCCCC3)ccc21 | -30 | -27% | · | ? | 45µM* | 4µM*
COc1cccc(C2C3=C(N=c4s/c(=C\c5ccc(OCC(=O)O)cc5)c(=O)n42)c2ccccc2CC3)c1 (stereo unspecified) | ? | -20% | ? | -16% | 89µM* | -4%
O=C(CSc1nnc(-c2ccncc2)n1-c1ccccc1)Nc1ccc(C(=O)O)cc1 | ? | 0% | 9% | -10% | -3% | 7%
COc1ccc(OC)c(/C=N/NC(=O)c2[nH]nc3c2CCc2ccccc2-3)c1 | -51* | -8% | ? | -17% | 17% | -8%
O=C(OCC1OC(n2ncc(=O)[nH]c2=O)C(OC(=O)c2ccccc2)C1OC(=O)c1ccccc1)c1ccccc1 (stereo unspecified) | -4 | -9% | ? | ? | 89µM* | ?
SMILES | PI5P4Ka inh | WRN inhibitor | POLB inh | Pol kappa inh | Pol eta inh | Pol iota inh
Cc1ccc(NC(=O)NN2CCN(C)CC2)cc1C | -2 | 1% | 13% | 9% | -4% | 2%
Clc1ccc(-c2csc(=Nc3ccccc3)n2Cc2ccc3c(c2)OCO3)cc1 | · | · | 5% | -17% | 5% | -13%
Cc1ccc(-c2csc3ncnc(SCC(=O)O)c23)cc1 | -70* | -6% | 16% | 7% | 0% | 57%
Cc1cc(C(=O)NNS(=O)(=O)c2cc(C(=O)O)ccc2Cl)c(C)n1-c1ccccc1 | -25 | -15% | · | ? | 22µM* | ?
NC(COCc1ccccc1)c1csc(Nc2ccc(C(=O)c3ccccc3)cc2)n1 (stereo unspecified) | 20 | -6% | · | · | · | ·
Cc1n[nH]c(C)c1Sc1ccccc1N=Cc1cc(Cl)cc([N+](=O)[O-])c1O | ? | 50µM* | ? | ? | -12% | 25µM*
Cn1cc([N+](=O)[O-])c(C(=O)Nc2sc3c(c2C#N)CCC3)n1 | 7 | 2% | 11% | -3% | ? | 4%
CC1(C)c2ccccc2N2CC(=O)N(CC(N)=O)C21C (stereo unspecified) | · | 56µM* | 45µM* | 45µM* | ? | ?
COc1ccc2c(c1)sc1ncc(C(=O)NCc3ccc(Cl)cc3)c(=O)n12 | · | · | 86% | 6% | -1% | 14%
Cc1nnc2ccc(-c3cccc(NC(=O)Cc4cccs4)c3)nn12 | ? | -3%[11.6 µM] | 13µM* | ? | ? | 35µM*
O=C(Nc1ccc(-c2nc3ccccc3o2)c(O)c1)c1cc(-n2cnnc2)ccc1Cl | · | -22% | 35µM* | -1% | -20% | ?
C[C@H]1CN([C@@H](C)CO)C(=O)c2cc(Br)cnc2O[C@H]1CN(C)C(=O)c1ccccn1 | 3 | -7% | · | · | -16% | ·
NC(=O)c1cccc2c1C(=O)N(C1CCCCC1)C2 | -27 | -12%[57.1 µM] | ? | ? | 50µM* | ?
CCN(CC)c1ccc(/C=C2\C(=O)N(c3nnc(C)c(=O)[nH]3)N=C2C)cc1 | -12 | -12%[11.6 µM] | 39% | -4% | ? | 3.2µM*
O=C1c2c(O)cc(O)cc2O[C@H](c2ccc(O)c(O)c2)C1O (stereo partly specified) | · | · | · | 1.3µM* | · | ·
O=C(NC1CCCCC1)C(c1ccccc1)n1c(=O)c(-c2ccco2)nc2ccccc21 (stereo unspecified) | -80* | -11% | · | · | · | ·
CCn1c(SCC(=O)Nc2oc(-c3ccccc3)c(-c3ccccc3)c2C#N)nnc1-c1ccco1 | -24 | -31%[57.1 µM] | 4% | -17% | -16% | -6%
C=C/C(C)=C/[C@@]1(C)SC(=O)C(C)=C1O | · | · | 25µM* | · | 14µM* | ?
Cc1c(CC(=O)O)c(=O)oc2c(C)c3occ(-c4ccc(F)cc4)c3cc12 | -15 | -10% | 50µM* | 7% | 0% | -12%
CCOC(=O)C1CCN(c2cc3c(cc2NC(=O)c2ccc(OC)c(OC)c2)n(C)c(=O)n3C)CC1 | 0 | -15%[11.6 µM] | 61% | -8% | 50µM* | 30%
Nc1cc2c(cc1[N+](=O)[O-])OCCO2 | -7 | -14% | 2% | -2% | -21% | 23%
